The values that follow come from PubChem BioAssay (EPA / NIEHS).

Active and inactive are the calls of the source. Rule for the calls: active = hit-call score of the fitted dose curve at least 0.9, where 1 is the maximum; inactive = score below 0.9.

The test is described as follows: CCTE_Shafer_MEA_acute_per_network_burst_spike_number_mean: CCTE's Neural Acute Assay for Average Number of Spikes in a Network Burst, Shafer Lab (AID 2284019). As to the method:
CCTE_Shafer_MEA_acute assay is conducted using Axion Biosystems 48 well microelectrode array (MEA) plates and Maestro recording system. Each well of the MEA plate contains a grid of 16 microelectrodes embedded in the culture surface. Electrically active cells, such as neurons, can be cultured over the electrodes, and electrical activity in these cells can be recorded extracellularly. The spontaneous firing of neurons is captured from each electrode on a microsecond timescale providing both temporally and spatially precise data. […] The CCTE_Shafer_MEA_acute assay uses primary cultures of rat cortical neurons. As these cultures mature over time, neural networks develop functional activity and form cohesive networks in which electrical activity can be highly coordinated. Baseline 40-minute recordings are made on days post-plating 13 or 15, followed by a secondary 40-minute recording after chemical exposure.CCTE_Shafer_MEA_acute_per_network_burst_spike_number_mean is a component of the CCTE_Shafer_MEA_acute assay. It measures the average number of spikes (action potential firings) in a network burst (temporally-clustered group of spikes across multiple electrodes) as the total number of spikes in a network burst divided by the number of network bursts during a recording in a microelectrode array (MEA) using Axion Biosystems Maestro 768 channel amplifier with the AxIS adaptive spike detector. The recordings before and after chemical treatment are used to calculate a percent change in the mean number of spikes in a network burst in each well.Data from the assay component CCTE_Shafer_MEA_acute_per_network_burst_spike_number_mean was analyzed into 1 assay endpoint. This assay endpoint, CCTE_Shafer_MEA_acute_per_network_burst_spike_number_mean, was analyzed in the negative analysis fitting direction relative to DMSO as the negative control and baseline of activity. Using a type of functional reporter, gain or loss-of-signal activity can be used to understand electrical activity.
Spontaneous activity in the cortical cultures was recorded using an Axion Biosystems Maestro 768 channel amplifier and Axion Integrated Studios (AxIS) v1.8 (or later) software. The amplifier recorded from all channels simultaneously (gain = 1200 x; sampling rate = 12.5 kHz/channel): raw signals were filtered with a Butterworth band-pass filter (300-5000 Hz), which filters out slower local field potentials leaving only fast potentials, i.e., "spikes", arising from extracellular currents associated with action potentials (Pine 2006; Wheeler and Nam 2011). On-line spike detection of filtered signals was conducted with the AxIS adaptive spike detector, using a threshold of 8x the root mean squared (rms) noise on each channel. Any electrodes with rms noise levels greater than 5 uV were grounded (e.g., no data were recorded). Once grounded, an electrode was grounded for the duration of the experiment. All recordings were conducted at 37 C. Wells were deemed usable if on the day of the exposure >/= 10 electrodes were active (defined as >/= 5 spikes/min). On DIV 13 or 15, a minimum of three wells from one cortical culture preparation were treated with each compound (0.03-40 uM). Prior to recording baseline activity, each mwMEA plate was placed in the Maestro at 37 C and allowed to sit for 20 min while firing rates stabilized. Baseline activity (40 min) was recorded before the addition of each compound. An additional 40 min of spontaneous activity was recorded in the presence of each compound. Changes in network parameters relative to baseline were assessed following compound treatment.
Usually AC50 stands for the concentration giving half of the maximal activity seen. For `CO[C@H]1/C=C/O[C@@]2(C)Oc3c(C)c(O)c4c(O)c(c(/C=N/N5CCN(C)CC5)c(O)c4c3C2=O)NC(=O)/C(C)=C\C=C\[C@H](C)[C@H](O)[C@@H](C)[C@@H](O)[C@@H](C)[C@H](OC(C)=O)[C@@H]1C`, the AC50 is 12.5 µM (active).

Turning to `CC1=CC(=O)/C(=C(/C)O)C(=O)O1`, the outcome was inactive.

As for `C[C@]12CC[C@@H]3c4ccc(O)cc4CC[C@H]3[C@@H]1CC[C@H]2O`, the result was inactive.

Take `CC/C(=C(/CC)c1ccc(O)cc1)c1ccc(O)cc1`: the half-maximal activity concentration (AC50) was 5.3 µM (active).

For the compound `Cc1cc2c(cc1C(F)(F)F)N(C(=O)Nc1ccc(Oc3cccnc3C)nc1)CC2`, the result was inactive.

For `Cc1c2ccccc2c(C)c2c1ccc1ccccc12`, the outcome was inactive.

For the compound `OC12N=C(c3ccccc3)SC1Cc1cc(Cl)ccc12` (stereo unspecified), the result was inactive.

As to `COc1cccc([C@H](O)C2CCN(CCc3ccc(F)cc3)CC2)c1OC`, the outcome was inactive.

For the compound `O=c1[nH]sc2ccccc12`, the compound was called inactive.

With `CCCCCCCCOC(=O)c1cc(O)c(O)c(O)c1`, the compound was called inactive.

Turning to `NCc1cccc(C2CCN(C(=O)c3ccc(C#Cc4ccccc4F)o3)CC2)c1`, the outcome was inactive.

In the case of `CN(C)C(=O)C1(N2CCCCC2)CCN(CC[C@@]2(c3ccc(Cl)c(Cl)c3)CN(C(=O)c3ccccc3)CCO2)CC1`, the AC50 was 2.5 µM (active).

Take `CC(O)CC(C)(C)O` (stereo unspecified): the compound was classed as inactive.

Take `CCCCOC(=O)c1ccc(O)cc1`: the compound was called inactive.

Regarding `COc1cc(C(=O)NC2CCN(C)CC2)ccc1Nc1ncc2c(n1)N(C1CCCC1)CC(F)(F)C(=O)N2C`, the half-maximal activity concentration (AC50) is 3.69 µM (active).

As for `CN(C[C@@H](CC[N+]12CCC(C3CCCCC3)(CC1)CC2)c1ccc(Cl)c(Cl)c1)C(=O)c1cc(C(F)(F)F)cc(C(F)(F)F)c1`, the call was inactive.

Consider `CC[C@@H]1C[C@H](N(Cc2cc(C(F)(F)F)cc(C(F)(F)F)c2)C(C)=O)c2cc(C(F)(F)F)ccc2N1C(=O)OC(C)C`, for which the result was inactive.

For the compound `CCN(Cc1cccc(S(=O)(=O)O)c1)c1ccc(C(=C2C=CC(=[N+](CC)Cc3cccc(S(=O)(=O)O)c3)C=C2)c2ccccc2S(=O)(=O)[O-])cc1`, the result was inactive.

Turning to `CCCCCCCCCCCCO`, the result was inactive.

As for `Cc1cn([C@H]2C[C@H](N=[N+]=[N-])[C@@H](CO)O2)c(=O)[nH]c1=O`, the result was inactive.

Take `CC(=O)N1CCN(c2ccc(OC[C@H]3CO[C@](Cn4ccnc4)(c4ccc(Cl)cc4Cl)O3)cc2)CC1`: the compound was called inactive.

In the case of `O=C1O[C@H]([C@@H](O)CO)C(O)=C1O`, the compound was called inactive.

On to `CC(C)(c1cc(Br)c(O)c(Br)c1)c1cc(Br)c(O)c(Br)c1`, for which the call was inactive.

Take `O=C(O)c1ccccc1-n1cc(C(=O)O)c(=O)c2cc(Nc3c(F)cc(F)cc3Cl)c(Cl)cc21`: the call was inactive.

On to `NC(=O)c1nc(-c2cccc(-c3cc(F)ccc3OCC(F)(F)C(F)(F)F)c2)n[nH]1`, for which the AC50 was 0.16 µM (active).

As for `CN(C)c1ccc(C(=C2C=CC(=[N+](C)C)C=C2)c2ccc(N(C)C)cc2)cc1`, the call was inactive.

With `c1ccc2n[nH]nc2c1`, the result was inactive.

Take `CCN(CC)C(=O)c1cc(S(=O)(=O)Cc2ccccc2)c(N2CCC(c3ccccc3)CC2)cc1N(CC)CCN(C)C`: the AC50 was 1.57 µM (active).

On to `Clc1ccccc1C(c1ccccc1)(c1ccccc1)n1ccnc1`, for which the outcome was inactive.

Take `CC(C)(C)c1cc(/C=C2\SC(N)=NC2=O)cc(C(C)(C)C)c1O`: the outcome was inactive.

For `CN1C(=O)CC[C@H]1c1cccnc1`, the outcome was inactive.
